In PubChem BioAssay AID2018 (Sanford-Burnham Center for Chemical Genomics, 2009):
The campaign covered roughly 1,200 compounds. About 600 (50%) were called active. So high a share suggests a set chosen from earlier hits. This is one part of the list. Results with a measured potency or affinity are listed apart. Unmarked numbers belong to inactive results. Cut-off read from the data, not from the text of the source: active = inhibition above about 42%; inactive = the rest.

biological target: SUMO-conjugating enzyme UBC9 (Homo sapiens) (UniProt P63279); assay: blockers of UBC9-mediated SUMO conjugation – biochemical, AlphaScreen, SUMOylation inhibitor project, confirmation (AID 2018); conditions: AlphaScreen in vitro SUMOylation assay; at 35 µM; stronger effect = higher value
Sequence (P63279 whole entry, looked up): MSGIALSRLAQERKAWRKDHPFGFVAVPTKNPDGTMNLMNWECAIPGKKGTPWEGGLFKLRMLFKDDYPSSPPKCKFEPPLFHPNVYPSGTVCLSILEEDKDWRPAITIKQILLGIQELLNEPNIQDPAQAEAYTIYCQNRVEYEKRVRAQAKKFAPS

Row | Structure (SMILES) | inhibition
1 | Cc1ccc2cc(C(c3nnnn3C(C)(C)C)N3CCCCCC3)c(=O)[nH]c2c1 (stereo not given) | 0.1%
2 | CCOC(=O)CCc1c(C)c(C#N)c2[nH]c3ccccc3n2c1=O | 73.9% (active)
3 | Cc1ccoc1C(=O)NCCCNC(=O)c1occc1C | 56.7% (active)
4 | CCN(c1ccccc1)c1cc2ccccc2c(=O)[nH]1 | 35.3%
5 | NC(=O)CC(NC(=O)Cc1ccc(Br)cc1)c1ccc(NCCOc2ccccc2)c([N+](=O)[O-])c1 (stereo not given) | 10.7%
6 | Cc1oc2c(c1C(=O)O)C(=O)c1ccccc1C2=O | 86.7% (active)
7 | Cc1onc(-c2ccccc2Cl)c1C(=O)NCc1ccco1 | 32.5%
8 | CN(C)c1cccc2c(S(=O)(=O)N3CCCC3)cccc12 | -26.8%
9 | O=C(N/N=C/c1ccc(N2CCOCC2)cc1)c1ccccc1NS(=O)(=O)c1cccs1 | 17.4%
10 | O=[N+]([O-])c1cc2c(cc1CN1CCN(CCOCCO)CC1)OCO2 | 12.3%
11 | Cc1[nH][nH]c(=O)c1C(c1ccc(-c2ccc(Cl)c(Cl)c2)o1)c1c(C)[nH][nH]c1=O | 45.9% (active)
12 | CCc1ccccc1NC(=O)Nc1cccn(Cc2ccccc2F)c1=O | 2.6%
13 | NNc1nc2c(Cl)ccc(Cl)c2s1 | 8%
14 | O=C(Cc1ccccc1)Nc1nnc(-c2ccco2)s1 | 11.3%
15 | COc1cc(CNc2ccc(O)cc2)cc(Br)c1OCc1ccccc1 | 89.1% (active)
16 | O=C(Nc1ccc(Cl)c(Cl)c1)Nn1cnnc1 | -10.6%
17 | CN(C)/C=C1\Oc2ccc3ccccc3c2C1=O | -1.5%
18 | COc1cccc(Cn2cccc(NC(=O)Nc3ccccc3C)c2=O)c1 | 31.1%
19 | CCOc1cc2c(C#N)c(N3CCOCC3)nc(N)c2c(N)n1 | 44.2% (active)
20 | Oc1cccc2c(NC(=S)Nc3ccc(OC(F)F)cc3)cccc12 | 27.3%
21 | COc1cc2c(C#N)c(N3CCCCC3)nc(N)c2c(N)n1 | 47.6% (active)
22 | Cn1nccc1NC(=O)Nc1cccc(Br)c1 | -0.2%
23 | Cc1c(C(=O)c2ccc(F)cc2F)c2ccccn2c1CCC#N | 15.4%
24 | CC1=NN(c2ccc(Br)cc2)C(=O)/C1=C/c1cccs1 | 59.4% (active)
25 | COc1ccc2ccc3c(c2c1)N=C[C@]1(O3)N(C)c2ccccc2C1(C)C | 27.7%

Row | Structure (SMILES) | inhibition
26 | Cc1ccc(-n2nc(C)c3c2OC(N)=C(C#N)C3c2ccoc2)cc1 (stereo not given) | 69% (active)
27 | O=c1oc(-c2cccs2)nc2sc3c(c12)CCC3 | -2.8%
28 | Cc1cc2c(NC(=O)Nc3ccccc3)cccc2nn1 | 26.1%
29 | Cc1oc2c(c(C)cc3oc(=O)c(CC(=O)NCC(=O)NCC(=O)NCC(C)O)c(C)c32)c1C (stereo not given) | -15.6%
30 | O=C(Nc1cccnc1)c1cc2cc(Br)ccc2oc1=O | 34.9%
31 | Brc1ccc(C2Nc3cccc4cccc(c34)N2)o1 | 69.5% (active)
32 | O=C(c1csc(Nc2cccc3ccccc23)n1)N1CCCC1 | 19.2%
33 | Oc1ccc(C=Nc2cccc3ncccc23)c(O)c1 | 27.7%
34 | O=C(NCCc1csc(-c2ccccc2)n1)c1c(F)cccc1Cl | -8.6%
35 | CCOC(=O)c1c(C)oc2c1c(C=NCCO)c(O)c1ccccc12 | 99.7% (active)
36 | Nc1ccc(N2CCN(CCCCN3C(=O)C4CCCN4C3=O)CC2)cc1 (stereo not given) | 29.6%
37 | COCCn1c(N)c(C(=O)OCc2ccccc2)c2nc3ccccc3nc21 | -26.1%
38 | Cc1ccc(S(=O)(=O)C(C#N)c2nc3ccccc3nc2N2CCCC2)cc1 (stereo not given) | 44.2% (active)
39 | O=C(N/N=C/c1cc(Cl)cc([N+](=O)[O-])c1O)c1ccccc1NS(=O)(=O)c1cccs1 | 101% (active)
40 | O=C(Nc1cccc(N=Cc2cc(Br)cc(Br)c2O)c1)c1ccco1 | 24.9%
41 | CC(=O)OCCNc1cc(SCc2ccco2)c2nonc2c1[N+](=O)[O-] | 87.5% (active)
42 | CC(C)Cn1c(N)c(C(=O)NCc2cccs2)c2nc3ccccc3nc21 | -100%
43 | Cc1cc(=O)[nH]c(SCC(=O)Nc2cccc(C(F)(F)F)c2)n1 | -20.9%
44 | Cc1cc(C)c(S(=O)(=O)NCC23C=CC(O2)C2C(=O)N(c4ccccc4)C(=O)C23)c(C)c1 (stereo not given) | -6.4%
45 | CCN(CC)c1cc(Cl)c2nonc2c1N | 16.4%
46 | Cc1cccc(S(=O)(=O)C(C#N)c2nc3ccccc3nc2N2CCCC2)c1 (stereo not given) | 28.3%
47 | COc1ccc(-c2ccnc3nc(/N=C/N(C)C)nn23)cc1 | -8.3%
48 | OC(COc1ccccc1)CSc1ncn[nH]1 (stereo not given) | 2.4%
49 | Cc1ccc(NC(=S)Nc2cccc3ccccc23)cc1F | 3.1%
50 | Cc1cc(-c2csc(NC(=O)c3ccc(C#N)cc3)n2)c(C)n1Cc1ccco1 | 21.4%

Row | Structure (SMILES) | inhibition
51 | COc1cc(OC)cc(-c2nc(-c3ccccc3)no2)c1 | -70.2%
52 | CN1C(=O)c2cccc3c(S(=O)(=O)NCc4ccco4)ccc1c23 | 5%
53 | Oc1ccc(N=Cc2ccc(-c3cccs3)s2)cc1 | 52.6% (active)
54 | Nc1nnc(-c2cc3c(ccc4ccccc43)oc2=O)s1 | 46.1% (active)
55 | CCOc1ccc(C(Nc2cccnc2)c2cc(Cl)c3cccnc3c2O)cc1 (stereo not given) | -212%
56 | COCCCn1c(C(=O)N2CC(C)OC(C)C2)cc2c(=O)n3ccccc3nc21 (stereo not given) | -18.6%
57 | O=C(NC(=S)Nc1cccc2c(O)cccc12)c1ccccc1[N+](=O)[O-] | 16.6%
58 | Cc1ccc(C2Nc3cccc4cccc(c34)N2)s1 | 71.9% (active)
59 | CC1CCN(C2=C(NS(=O)(=O)c3ccc(Br)cc3)C(=O)c3ccccc3C2=O)CC1 | 94% (active)
60 | O=c1oc2cc(O)ccc2cc1-c1ccc(F)cc1 | 15.5%
61 | COc1ccc2oc(=O)c(C(=O)NCc3ccco3)cc2c1 | -14.1%
62 | CN(C)C=Nc1ccc2nn(-c3ccccc3)nc2c1 | -10.8%
63 | Cc1cc2oc(C(=O)Nc3ccc(S(=O)(=O)Nc4nccs4)cc3)cc(=O)c2cc1Cl | 75% (active)
64 | COc1ccc(-n2c3nc4ccccc4nc3c3c(=N)oc(C)nc32)cc1 | 64% (active)
65 | Cn1c(=O)c(Nc2ccc(O)cc2)c2c3c(cccc31)C(=O)c1ccccc1-2 | 91.8% (active)
66 | Fc1ccc(NC(=S)Nc2cccc3ccccc23)cc1 | -2.8%
67 | COc1ccc2cc3c(N)nn(C(=O)Cc4ccc(Cl)cc4)c3nc2c1 | 19.7%
68 | Fc1ccc(-c2ccnc3nc(N4CCOCC4)nn23)cc1 | -6.1%
69 | Cc1ccc(S(=O)(=O)C(C#N)c2nc3ccccc3nc2N2CC(C)OC(C)C2)cc1C (stereo not given) | 22.8%
70 | CCc1cc2c(=O)c(Oc3ccccc3F)c(C)oc2c(CN(C)C)c1O | -4.3%
71 | CCOc1cc(NC(=S)NCc2ccco2)c(OCC)cc1NC(=O)CC | -0.7%
72 | CNCc1ccccc1Sc1ccc(O)c(O)c1 | -26.2%
73 | Cc1ccc(Nc2nc(=O)c3cc([N+](=O)[O-])ccc3s2)cc1 | 24.2%
74 | O=c1c2ccccc2nc2n1CCC2 | 97.9% (active)
75 | CC(C)NC(=S)Nc1cccc2cnccc12 | -0.7%

Row | Structure (SMILES) | inhibition
76 | COc1ccc2c(c1)C(C)=CC(C)(C)N2C(=O)Nc1ccccc1 | 38.7%
77 | COc1ccc(S(=O)(=O)C(C#N)c2nc3ccccc3nc2N2CCCCC2)cc1 (stereo not given) | 42.8% (active)
78 | N#Cc1c(N(CCO)CCO)nc(N)c2c(N)nc3c(c12)CC(=O)N3CC1CCCO1 (stereo not given) | 26%
79 | CCOC(=O)N1CCN(C(=O)c2cccn3c(=O)c4cc(Cl)ccc4nc23)CC1 | 11%
80 | Cc1ccc(C(=O)NC(C)c2nc3ccccc3n2CC(=O)Nc2c(C)cc(C)cc2C)cc1 (stereo not given) | 5.3%
81 | CC1=NN(c2ccccc2)C(=O)/C1=C/c1cccs1 | 40.6%
82 | N#Cc1ccsc1NC(=O)CN1CCN(c2ccc(O)cc2)CC1 | 5.7%
83 | Cc1c(CC(=O)O)c(=O)oc2c(C)c(OCc3ccccc3Br)ccc12 | 85.8% (active)
84 | Cc1ccc(N=C2NC(=O)/C(=C\c3ccco3)S2)cc1 | 44.4% (active)
85 | N#Cc1ccc(-c2csc(NC(=O)/C=C/c3cccs3)n2)cc1 | 3.9%
86 | Nc1ccc(N2CCCCC2)c2nonc12 | 78.2% (active)
87 | CCCN(CC1CC1)c1nc(N)c2c(N)nc(OC)cc2c1C#N | 16.9%
88 | Nc1nnc(CC(=O)N/N=C/c2cc([N+](=O)[O-])cc(Br)c2O)s1 | 102% (active)
89 | COc1ccc(C=Nc2cccc3ncccc23)cc1 | 16.5%
90 | CC(C)(C)c1ccc(C(=O)NNc2cc(N3CCOCC3)nc(N3CCOCC3)n2)cc1 | 23.5%
91 | O=C1c2nc3cc(-c4ccco4)[nH]n3c(=O)c2CN1C1CCCCC1 | 6.6%
92 | O=C(CN1C(=O)CSC1=O)Nc1ccc(C(=O)O)cc1 | -7.6%
93 | COc1cc2c(cc1OC)C(C)=NC1(CCCCC1)C2 | -0.1%
94 | CCn1c(NC(=O)c2ccccc2)nc2ccccc21 | 73% (active)
95 | CC(C)(C)c1cc(=O)n(-c2ccccc2)[nH]1 | 22.8%
96 | COc1ccc2c(c1)-c1nc(/N=C/c3cccc(OC)c3O)sc1CC2 | 28.4%
97 | CN1CCCc2cc3c(C(F)(F)F)cc(=O)oc3nc21 | -9%
98 | Oc1c(C=Nc2cccc3nsnc23)ccc2ccccc12 | 98% (active)
99 | CCc1nc2sc(C(C)=O)c(N)c2c2c1CCCC2 | -13%
100 | CC1OC(Nc2cccc3ccccc23)C(O)C(O)C1O (stereo not given) | 38.7%
